Screens deposited in PubChem by National Center for Advancing Translational Sciences (NCATS).
Compounds with a hit are over-represented: about 12% of the library has one in this group of screens.
PLK1 PBD inh: inhibitors of human PLK1 polo-box domain binding. 360,000 compounds, 2.8% hits. Potency, µM, actives largely listed as inhibitors. P53350. Plk1 PBD binding of FITC phosphopeptide, fluorescence polarization; further: series mostly up to about 57 µM; nearly all actives have a fitted effect of over 65% in size
G9a block: G9a (human) methyltransferase inhibition; Q96KQ7; G9a H3K9 monomethylation, AlphaScreen, 2 h; Potency, µM (titrated, usually from 102 µM), usual class: inhibitors; 350,000 compounds, 8.8% hits; AID 504332; further: nearly all actives have a fitted effect of over 75% in size
Target sequence (Q96KQ7 913-1193 limits assumed): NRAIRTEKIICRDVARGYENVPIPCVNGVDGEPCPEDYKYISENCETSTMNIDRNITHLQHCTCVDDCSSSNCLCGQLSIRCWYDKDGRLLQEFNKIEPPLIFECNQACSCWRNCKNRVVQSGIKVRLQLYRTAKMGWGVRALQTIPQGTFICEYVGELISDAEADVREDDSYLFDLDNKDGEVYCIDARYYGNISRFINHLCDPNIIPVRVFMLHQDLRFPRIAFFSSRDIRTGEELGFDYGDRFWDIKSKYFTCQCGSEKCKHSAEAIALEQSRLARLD
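G9a (20 nM) was preincubated 15 min with compound, then reacted 2 h at room temperature with 500 nM biotin-H3K9 peptide and 20 µM SAM. Monomethyl-H3K9 detected by AlphaScreen using anti-H3K9me1 antibody.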
JMJD2A Tudor inh: inhibitors of human JMJD2A Tudor domain. O75164. AlphaScreen JMJD2A-Tudor / H3K4me3 peptide binding. Potency, µM (titrated, usually from 114 µM), hits mostly inhibitors. 390,000 compounds, 4.4% hits. AID 504339; further: nearly all actives have a fitted effect of over 50% in size
HP1b binding inh: HP1-beta chromodomain-methylated histone interaction inhibition. AlphaScreen HP1-beta / biotin-H3K9me3 peptide binding. Potency, µM (titrated, usually from 114 µM), actives largely listed as inhibitors. AID 540317. 390,000 compounds, 0.56% hits; further: nearly all actives have a fitted effect of over 70% in size
Target sequence (P83916 whole entry, looked up): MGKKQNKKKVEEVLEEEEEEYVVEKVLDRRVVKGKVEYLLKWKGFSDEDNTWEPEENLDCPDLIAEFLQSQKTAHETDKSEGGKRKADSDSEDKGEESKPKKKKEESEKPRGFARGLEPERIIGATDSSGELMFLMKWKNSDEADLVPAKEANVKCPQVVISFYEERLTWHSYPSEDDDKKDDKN
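Compound inhibition of the preformed complex between 50 nM HP1-beta and 50 nM biotinylated H3K9me3 peptide was read by AlphaScreen. Buffer was PBS pH 7.4 with 0.01% Tween-20. Incubations ran 30 min at room temperature, with 10 ug/mL donor/acceptor beads.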
Sfp PPTase inh: Sfp phosphopantetheinyl transferase inhibition; Biochemical Sfp PPTase activity, qHTS; 310,000 compounds, 3.5% hits; Potency, µM, hits mostly inhibitors; Q9F4F7;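 further: the enzyme is Sfp with the accession as filed and its product quenches rhodamine fluorescence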
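After 15 min at room temperature with compound, 15 nM Sfp received 5 uM rhodamine-CoA plus 12.5 uM BHQ-2-ybbR (50 mM Hepes pH 7.6, 10 mM MgCl2). Rate came from the fluorescence difference over 30 min, ex 525/em 598 nm.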
BAZ2B inh: BAZ2B (human) inhibition | Potency, µM (top dose mostly 114 µM), most hits filed as inhibitors | AlphaScreen BAZ2B-H3K14Ac peptide displacement | AID 504333 | 360,000 compounds, 4.4% hits; further: nearly all actives have a fitted effect of over 60% in size
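Inhibition is scored as reduced AlphaScreen emission. The BAZ2B/b-H3(5-23)K14Ac complex (50 nM each) in PBS pH 7.4, 0.01% Tween-20 meets compound (up to 110 uM) for 30 min at RT before bead addition.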
Each line names hits and unclear results; the compound was inactive in the other large screens; ! = a repeat was not active. The call rests on the fitted dose curve; in most records, active means well fitted curve in the direction sought with a large enough effect; inconclusive means small, poorly fitted or top-dose-only effect, or another doubt; inactive means no such curve, though single readings can be large; an effect the other way counts as inactive or inconclusive.

Cc1c(P(=S)(c2ccccc2)c2ccccc2)c2ccccc2n1C(=O)NCc1ccc(F)cc1	none (no result: PLK1 PBD inh, G9a block, HP1b binding inh, Sfp PPTase inh, BAZ2B inh)
O=C(Nc1nccs1)c1ncc(Cl)c(Cl)c1Cl	G9a block 44.7µM
O=C(Cn1nc(-c2ccco2)ccc1=O)Nc1ccc(Br)cc1	PLK1 PBD inh 21µM, G9a block 25µM, HP1b binding inh inconclusive, Sfp PPTase inh 50µM, BAZ2B inh inconclusive
Cc1ccc(-n2c(-c3cnccn3)n[nH]c2=S)cc1	G9a block 7.94µM, JMJD2A Tudor inh 8.91µM, Sfp PPTase inh 56.2µM, BAZ2B inh 79.4µM
Cc1ccc2c(Sc3ccc(Cl)cc3)c(C(=O)NCCC(C)C)[nH]c2c1	JMJD2A Tudor inh inconclusive, BAZ2B inh inconclusive (no result: PLK1 PBD inh, Sfp PPTase inh)
CCOc1ccc(/C=N/NC(=O)CN2CCCCCCC2)cc1	G9a block 7.9µM, JMJD2A Tudor inh 20µM, HP1b binding inh inconclusive, BAZ2B inh 50µM
Cc1ccc(O)c(C(=O)c2cnn(C(=O)c3cccc(S(=O)(=O)N(C)C)c3)c2)c1	none (no result: Sfp PPTase inh)
O=C(Cn1cnc2ccccc21)N/N=C/c1ccccn1	Sfp PPTase inh 79.4µM, BAZ2B inh 10µM
C=CCSC1=N/C(=C\c2cc(OCC)c(OC(C)=O)c([N+](=O)[O-])c2)C(=O)S1	G9a block 12.6µM, JMJD2A Tudor inh 17.8µM, HP1b binding inh 28.2µM, Sfp PPTase inh 56.2µM, BAZ2B inh 35.5µM
Cc1ccc(CN(Cc2cc3cc(C)ccc3[nH]c2=O)Cc2nnnn2Cc2ccccc2)cc1	none (no result: PLK1 PBD inh, G9a block, Sfp PPTase inh, BAZ2B inh)
CC1CCN(C(=O)c2[nH]cnc2C(=O)Nc2ccc(Cl)cc2)CC1	BAZ2B inh inconclusive (no result: Sfp PPTase inh)
CC(C)(C)C(=O)/C(=C/c1ccc(Cl)cc1)n1cncn1	none
CN(C(=O)CSc1nnc2ccccn12)c1c(N)n(Cc2ccccc2)c(=O)[nH]c1=O	G9a block 35µM, HP1b binding inh inconclusive
COc1ccc(C(C)NC(=S)NC2CCCC2)cc1OC (stereo unspecified)	G9a block 18µM
Cc1ccccc1CC(=O)N1CCCC1	none
NCC1O[C@@H](O[C@@H]2C(O)[C@H](O[C@H]3OC(CO)C(O)C(N)C3O)[C@@H](N)C[C@H]2N)C(N)C(O)C1O (stereo partly specified)	none (no result: PLK1 PBD inh, JMJD2A Tudor inh, HP1b binding inh, BAZ2B inh)
CCOc1ccc(CNC(=O)CN2N=C(c3ccccc3)CCC2=O)cc1OC	JMJD2A Tudor inh inconclusive (no result: PLK1 PBD inh, Sfp PPTase inh)
CC(OC(=O)c1ccncc1)C(=O)Nc1cccc([N+](=O)[O-])c1 (stereo unspecified)	G9a block inconclusive
O=C(Cc1cccs1)NNC(=S)NC(=O)c1ccco1	G9a block 11µM
COc1ccccc1OC(=O)c1cc(Cl)nc2ccccc12	none
COc1ccc(-n2c(=O)c(-c3ccccc3)nc3cnc(N4CCOCC4)nc32)cc1	none (no result: PLK1 PBD inh, JMJD2A Tudor inh, HP1b binding inh, BAZ2B inh)
O=C(CCCC(=O)N(c1cccc(F)c1)C(C(=O)NC1CCCC1)c1ccc(O)cc1)Nc1ccccn1 (stereo unspecified)	PLK1 PBD inh inconclusive, JMJD2A Tudor inh 79µM
[O-]/C(=C(\C(=S)Nc1cccc2ccccc12)[n+]1ccccc1)c1ccc(OC(F)F)cc1	G9a block 45µM, Sfp PPTase inh 45µM, BAZ2B inh 35µM
O=S(=O)(NC(=S)NC1CCCCC1)c1cccs1	PLK1 PBD inh inconclusive, G9a block 20µM, Sfp PPTase inh inconclusive
C#CCNC(=O)C1=C[C@@H](c2coc3ccccc3c2=O)C[C@@H](OCc2ccc(CO)cc2)O1	none
COc1ccc(Cl)cc1NC(=O)NC(C)c1ccncc1 (stereo unspecified)	none
O=C(O)C1=C(OCc2ccc(F)c(F)c2)C(=O)NCC1	PLK1 PBD inh 27µM, JMJD2A Tudor inh inconclusive
Cc1nnc(SC(C)C(=O)Nc2ccc(Cl)cn2)n1Cc1ccccc1 (stereo unspecified)	none
CCOc1ccccc1CNC(=O)C1CCN(c2nnc(C)c3c(C)n(-c4ccc(C)cc4)nc23)CC1	none
CC12CC[C@@](C(=O)O)(C(=O)C1=O)C2(C)C	none (no result: PLK1 PBD inh, G9a block, JMJD2A Tudor inh, HP1b binding inh, BAZ2B inh)
c1ccc(-n2cnnc2SCc2cn3ccccc3n2)cc1	G9a block 50µM
COc1ccc(Nc2nnc(SCC(=O)N3CCCC3)s2)cc1	G9a block 35.5µM
COc1cccc(C(=O)NC2CC3CCCC(C2)N3CC(=O)Nc2ccccc2)c1 (stereo unspecified)	BAZ2B inh inconclusive
CC(C)=CCc1c2c(c3occ(-c4ccc(O)cc4)c(=O)c3c1O)C=CC(C)(C)O2	G9a block 20µM!, JMJD2A Tudor inh inconclusive, BAZ2B inh inconclusive
Nc1nnnn1/N=C/c1ccccc1	JMJD2A Tudor inh inconclusive
CCN(CC)C(=O)c1ccc(S(=O)(=O)NCc2cccnc2)cc1	G9a block 79µM
O=C1CN(C(=S)Nc2ccccc2Cl)CCN1	G9a block 44.7µM, Sfp PPTase inh 44.7µM
CCOC(=O)c1[nH]c2ccccc2c1NC(=O)c1ccc(S(=O)(=O)N(C)C)cc1	none
Cc1cc(C)nc(NN2C(=O)C=CC2=O)n1	PLK1 PBD inh inconclusive, G9a block 2.82µM, JMJD2A Tudor inh inconclusive, HP1b binding inh inconclusive, Sfp PPTase inh 14.1µM
CC(NC(=O)C(=O)N1CCCCC1)C(c1cccs1)N1CCN(C)CC1 (stereo unspecified)	PLK1 PBD inh inconclusive (no result: G9a block)
FC(F)(F)c1cccc(NC(=S)NNC(=S)Nc2cccc(C(F)(F)F)c2)c1	G9a block 35.5µM, Sfp PPTase inh 25.1µM, BAZ2B inh inconclusive (no result: PLK1 PBD inh, JMJD2A Tudor inh, HP1b binding inh)
COc1ccc(/C=N/NC(=O)c2ccc3c(c2)OCO3)cc1	G9a block 79µM, BAZ2B inh inconclusive
Cc1ccc(CNC(=O)Nc2cccs2)cc1	G9a block inconclusive, Sfp PPTase inh 18µM
COc1ccc(CCNC(=O)CCCCCn2c(=O)[nH]c3cc(OC)c(OC)cc3c2=O)cc1OC	none (no result: PLK1 PBD inh, Sfp PPTase inh)
COc1ccccc1/C=C/C=N/n1c(-c2n[nH]c3c2CCC3)n[nH]c1=S	PLK1 PBD inh inconclusive, G9a block 1.4µM, JMJD2A Tudor inh 35µM, HP1b binding inh inconclusive, Sfp PPTase inh 22µM
C/C=C\C=C\C(=O)Nc1cccc(C2=NOC3(C2)C[C@@H](C(N)=O)N(C(=O)C(c2ccccc2)c2ccccc2)C3)c1 (stereo partly specified)	G9a block inconclusive, Sfp PPTase inh 18µM, BAZ2B inh inconclusive
CC(C)CCn1c(=O)c2cccnc2n(CC(=O)Nc2ccccc2)c1=O	none (no result: PLK1 PBD inh, Sfp PPTase inh)
CCN1C(=NCC2CC2)N[C@@H](c2cccc(C(F)(F)F)c2)C(C(=O)OC)=C1C	none
Oc1c(Cl)cc(Cl)cc1/C=N/NC(=S)NC1CC2C=CC1C2 (stereo unspecified)	PLK1 PBD inh inconclusive, JMJD2A Tudor inh 50µM, BAZ2B inh 7.9µM
Cc1ccccc1NC(=O)CSc1nnc(-c2ccoc2C)n1CCc1ccccc1	G9a block 79.4µM, BAZ2B inh inconclusive
COCCCNc1oc(COc2ccc(Cl)cc2Cl)nc1C#N	PLK1 PBD inh inconclusive, G9a block 32µM, JMJD2A Tudor inh inconclusive
CCOC(=O)C1CCCN(C(=O)c2ccc3c(c2)N(Cc2cccc(Cl)c2)C(=O)c2ccccc2S3(=O)=O)C1 (stereo unspecified)	none (no result: PLK1 PBD inh, Sfp PPTase inh)
